Rango complex inh – inhibitors of Rango-importin beta complex formation | Rango CFP/YFP FRET sensor + importin beta, 45 min | Potency, µM (titrated, usually from 92.2 µM), for inactives: at the highest dose inhibition of complex formation | 340,000 compounds, 0.031% hits | AID 540263; calls by dose curve;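 note: 0% = DMSO wells and 100% = buffer wells lacking importin beta; nearly all actives have a fitted effect of over 15% in size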
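FRET biosensor (snurportin 1 IBB flanked by EYFP and cerulean), 50 nM, with compound 5 min, then 0.125 microM importin beta in PBS, 1 mM DTT, 0.02% Tween-20, 0.1% BSA. CFP/YFP ratio read after 45 min at room temperature; pre-read flags interference.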
aSyn rescue – alpha-synuclein toxicity inhibition in yeast; Yeast expressing alpha-synuclein, growth rescue, BacTiter-Glo, 24 h; Potency, µM (series often up to 46.1 µM), for the others: top-dose growth rescue (activation), hits mostly activators; 370,000 compounds, 0.14% hits; AID 652106; note: % of control where 0% means no effect; nearly all actives have a fitted effect of over 65% in size
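Galactose-induced alpha-syn yeast (OD600=0.02, raffinose-pregrown) + pinned cpd, 24 hr, 30 deg C; growth by BacTiter-Glo luminescence. Growth restoration scores as activation.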
Rango release inh – inhibitors of RanGTP-induced Rango-importin beta complex dissociation | Potency, µM (series often up to 46.1 µM), for inactives: top-dose activity change, negative = inhibition | 340,000 compounds, 0.071% hits | O95149+P62826 | Biochemical FRET Rango-importin beta, RanGTP-induced dissociation; calls by dose curve; note: % of control where 0% means no effect; nearly all actives have a fitted effect of over 45% in size
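Recombinant Rango FRET biosensor (EYFP–snurportin 1 IBB–cerulean CFP10) at 0.1 uM premixed with 0.25 uM importin beta in PBS, 1 mM DTT, 0.02% Tween-20, 0.1% BSA. Compound added 5 min; RanGTP-RCC1 (0.6 uM Ran, 2 mM GTP, 0.2 uM RCC1) then triggers release, read at 45 min.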
Abeta rescue – compounds reversing amyloid beta toxicity in yeast. Potency, µM (highest dose often 46.1 µM), usual class: activators. 410,000 compounds, 0.063% hits. yeast expressing A-beta42, growth rescue, OD600, 48 h; response scale: 0% DMSO, 100% iron-clioquinol control; note: nearly all actives have a fitted effect of over 55% in size
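Yeast growth medium received pinned compounds, then yeast cells expressing toxic A-beta were added; plates incubated at 30 C for 48 hr. Growth read as absorbance at 600 nm, normalized to DMSO and equimolar FeCl3 plus clioquinol controls.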
S-ASM inh – human S-ASM enzyme inhibition; P17405; placental ASM, HMU-PC fluorogenic substrate, 60 min; Potency, µM (highest dose often 57.5 µM), without a hit: top-dose activity change, negative = inhibition, actives largely listed as inhibitors; 340,000 compounds, 0.006% hits
Target sequence (P17405 47-631 limits assumed): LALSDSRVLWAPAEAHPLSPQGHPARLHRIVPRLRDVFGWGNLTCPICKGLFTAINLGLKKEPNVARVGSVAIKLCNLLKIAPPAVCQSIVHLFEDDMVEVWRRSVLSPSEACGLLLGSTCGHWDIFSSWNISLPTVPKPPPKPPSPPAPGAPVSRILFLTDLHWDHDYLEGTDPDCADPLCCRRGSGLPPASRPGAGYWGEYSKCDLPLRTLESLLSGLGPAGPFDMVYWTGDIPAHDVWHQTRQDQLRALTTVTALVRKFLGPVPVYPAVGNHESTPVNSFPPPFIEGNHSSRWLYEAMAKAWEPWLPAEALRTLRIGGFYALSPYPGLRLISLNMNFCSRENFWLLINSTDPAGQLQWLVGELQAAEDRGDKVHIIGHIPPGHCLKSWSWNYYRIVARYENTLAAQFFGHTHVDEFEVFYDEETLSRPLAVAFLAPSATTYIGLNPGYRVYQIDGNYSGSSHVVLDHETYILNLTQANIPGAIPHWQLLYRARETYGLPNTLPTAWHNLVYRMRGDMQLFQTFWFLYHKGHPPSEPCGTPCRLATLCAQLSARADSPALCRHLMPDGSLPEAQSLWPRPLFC
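qHTS format. ASM enzyme prepared from human placenta hydrolyses the fluorogenic substrate HMU-PC0 (9 uM final) over 60 min at 37 °C after a 10 min compound preincubation.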
TDP-43 yeast inh – TDP-43 toxicity inhibition in yeast | TDP-43 expressing yeast growth rescue, BacTiter-Glo, 24 h | Potency, µM (highest dose often 46.1 µM), inactives show at the top dose growth rescue (activation), hits mostly activators | 410,000 compounds, 1.8% hits; note: % of control where 0% means no effect; nearly all actives have a fitted effect of over 50% in size
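Galactose-induced TDP-43 yeast, OD600=0.02, compound pinned; 24 hr, 30 deg C; BacTiter-Glo luminescence for growth. Inhibitors of TDP-43 toxicity read as activators.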
* hit, by the source's call; i = inactive; ? = inconclusive; · = not tested or not shown; [ ] = dose if it differs, or a comment. Most compounds without a hit are left out; they make up all but 2% or so of the library. Unless noted, calls come from the whole dose curve; as a rule, active = well fitted curve in the direction sought with a large enough effect; inconclusive = small, poorly fitted or top-dose-only effect, or another doubt; inactive = no such curve, though single readings can be large; an effect the other way counts as inactive or inconclusive. Potency is the fitted concentration of half-maximal effect.

SMILES | Rango complex inh | aSyn rescue | Rango release inh | Abeta rescue | S-ASM inh | TDP-43 yeast inh
C=CCn1c(Sc2ncc([N+](=O)[O-])s2)n[nH]c1=O | ? | 2% | 0% | i | 3% | 13µM*
CCOc1cc(CNC(=O)CSc2n[nH]c(-c3ccccc3)n2)cc(OCC)c1OCC | · | · | · | i | · | 7%
Nc1nonc1-n1nnc(C(=O)N/N=C/c2ccc(O)cc2)c1COc1ccc(F)cc1 | 0% | -18% | 17% | i | 7% | -29%
O=C(c1ccc(Cl)c(S(=O)(=O)N2CCOCC2)c1)N1CCc2ccccc2C1 | -3% | 13% | 1% | i | -4% | 16%
Cc1csc(NC(=O)CCCc2cccs2)n1 | 4% | -3% | 0% | i | 5% | 13%[9.22 µM]
CCc1cccc2sc(N3CCN(C(=O)C4CC4)CC3)nc12 | · | · | · | i | · | 11µM*
Cc1ccc(Nc2nc(N3CCOCC3)nc(N3CCOCC3)n2)cc1C | 5% | 8% | -20% | ? | 0% | 13µM*
O=C(Nc1nc2c(s1)CCCC2)c1ccc2ncsc2c1 | -6% | -35% | -13% | i | 39% | 13µM*
O=C(Nc1ccc2ccccc2c1)c1ccc(Br)o1 | 0% | -4% | 6% | i | -5% | 20µM*
Cc1nc(N2CCN(c3ccccc3)CC2)nc2c1C(=O)CCC2 | -4% | 23% | 7% | i | -1% | 13µM*
COCCNC(=O)CCCn1c(SCC(=O)Nc2cccc(C)c2)nc2c(sc3ccccc32)c1=O | · | · | · | i | · | 7%
Cc1ccc(O)c(NC(=O)c2cc([N+](=O)[O-])ccc2Cl)c1 | 0% | 16% | -7% | i | 1% | ?
CS(=O)(=O)N1CCN(/[N+]([O-])=N/Oc2ccc([N+](=O)[O-])cc2[N+](=O)[O-])CC1 | · | -46% | · | · | · | ·
COc1ccc(-c2nnc(SCC(=O)Nc3cc(F)ccc3C)o2)cc1 | 4% | 5% | 1% | ? | -4% | 11µM*
COc1cc(/C=C2\C(=N)N3N=C(S(C)(=O)=O)SC3=NC2=O)ccc1OC(=O)c1ccco1 | ? | 0% | 5.8µM* | · | ? | 11%
S=C(Cc1ccccc1)Nc1ccccc1 | 0% | 2% | 0% | i | 2% | 8.9µM*
NNc1nc(-c2ccccc2)nc(-c2ccccc2)c1Br | 0% | -3% | 8% | i | -9% | 22µM*
CCOC(=O)c1ccc(NC(=O)c2nc[nH]c2C(=O)NCC(=O)OC(C)(C)C)cc1 | 1% | 10% | -3% | ? | -22% | 22µM*
CN(C)S(=O)(=O)Oc1ccsc1C(=O)Nc1cccc(Cl)c1Cl | -4% | 9% | 1% | i | 0% | 18µM*
O=C(N/C=N/O)C1=NOC(CNc2ncc(C(F)(F)F)cc2Cl)C1 (stereo not given) | -5% | 2% | 0% | i | -1% | 16µM*
CC(=O)c1ccccc1OC(=O)c1ccc([N+](=O)[O-])o1 | 0% | ? | -5% | i | 2% | 10µM*
Cc1nn(C(=O)c2ccc(Cl)cc2)c(C)c1Sc1ccc(Cl)cc1 | · | · | · | i | · | -7%
Cn1cccc1C(=O)Nc1nc(-c2ccccn2)cs1 | -1% | ? | -5% | ? | 1% | 14µM*
COc1ccccc1C(=O)NNC(=O)C(=O)Nc1cccc(Cl)c1C | -3% | -52% | 5% | i | -1% | 11µM*
O=C(Cn1cc(SCc2cccc(C(F)(F)F)c2)c2ccccc21)N1CCCCCC1 | · | · | · | i | · | 4%
SMILES | Rango complex inh | aSyn rescue | Rango release inh | Abeta rescue | S-ASM inh | TDP-43 yeast inh
CCCC(=O)c1cc(F)c(N2CCN(C(=O)OCC)CC2)cc1C | -4% | -1% | 8% | i | 10% | 16µM*
CCc1nn2c(=O)cc(COC(=O)c3ccccc3NC(=O)COc3ccccc3C)nc2s1 | · | · | · | i | · | 12%
N#Cc1nc(N2CCCC2)nc(N(c2ccccc2)c2ccccc2)n1 | · | 0% | · | · | · | ·
O=C(Nc1nc2ccccc2s1)C1CCCN1S(=O)(=O)c1ccc(Cl)cc1 (stereo not given) | 0% | 19% | -29% | i | -8% | 18µM*
O=[N+]([O-])c1nn(-c2ccc3c(c2)OCCO3)n(O)c1=Nc1ccccc1 | -2% | -16% | 8% | i | -1% | 11µM*
N#Cc1nc(/C=C/c2ccc(F)cc2)oc1N1CCCCCC1 | · | · | · | i | · | 11µM*
CC(C)(C)c1nnc(N/N=C/c2ccccc2)n(N)c1=O | 1% | -1% | -3% | i | 0% | 0%
COc1cc(OC)c(OC)cc1/C=C/c1nccc2ccccc12 | · | -17% | · | · | · | ·
Cn1ncc2c(N3CCN(c4ccccc4F)CC3)ncnc21 | ? | 6% | -6% | i | 1% | 13µM*
O=C(Cn1cc(SCc2ccc(C(F)(F)F)cc2)c2ccccc21)N1CCCC1 | · | · | · | i | · | 35µM*
COc1cc(/C=C/C(=O)OC(C)C(=O)Nc2c(C)n(C)n(-c3ccccc3)c2=O)ccc1O (stereo not given) | ? | -4% | 23µM* | i | 27% | 20%
CC1CCc2nc(NC(=O)Cc3cccs3)sc2C1 (stereo not given) | -5% | 16% | -12% | i | -9% | 28µM*
CN1C(=O)C2(N=c3ccccc3=N2)c2ccccc21 | -4% | 15% | -1% | i | -5% | 11µM*
O=C(COc1ccccc1F)OCc1cc(=O)n2nc(-c3cccs3)sc2n1 | · | · | · | i | · | 2%
Cc1cc(Nc2cccc(C(F)(F)F)c2)nc2ccc(NC(=O)c3cccc(Cl)c3)cc12 | · | · | · | ? | · | 18µM*
O=C(C1CCN(S(=O)(=O)c2ccccc2)CC1)N1CCN(c2ccccc2)CC1 | 3% | 15% | 15% | i | 2% | 0%
O=C(c1ccc(CS(=O)c2ccccc2Cl)o1)N1CCN(c2cccc(Cl)c2)CC1 (stereo not given) | · | · | · | i | · | ?
C/C(=N/NC(N)=S)c1cc2ccc(O)cc2oc1=O | ? | -6% | ? | 11µM* | i | 20%
COc1ccc(Nc2ncnc3c2nc2n3CCCC2)cc1Cl | · | · | · | i | · | 13µM*
Cc1ccc(-c2nc(CCNC(=O)c3ccco3)cs2)cc1 | 1% | -8% | 1% | i | 1% | 12%
CCc1cc(C(=O)N2CCN(S(=O)(=O)c3cc(C)ccc3C)CC2)sc1C | -2% | ? | -17% | i | -1% | 2%
